What is called inhibition is the change of the read-out against control, counted positive when it falls.

Out of some 86,000 compounds screened, about 1,400 (1.6%) were called active. The sample holds actives, similar compounds and a random draw of the others, so the mix is not that of the screen. Unmarked numbers belong to inactive results. Rule as the data show it: active = inhibition above about 50%; inactive = the rest.

For the test, the target named is Estrogen receptor (Homo sapiens) (UniProt P03372). Briefly: ERα–SRC-1 coactivator interaction inhibitors, primary screen, biochemical, TR-FRET, ERα LBD, estradiol-bound (AID 629).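 Also: 0% = receptor plus peptide control and 100% = peptide only without receptor.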 Conditions: TR-FRET ER-alpha LBD / SRC-1 peptide, at 25.6 µM, hits give high values. On the technique in general: Time-resolved FRET reads energy transfer from a long-lived donor to a nearby acceptor.
Sequence of Estrogen receptor (Homo sapiens) (P03372 whole entry, looked up, the tested form may be a part): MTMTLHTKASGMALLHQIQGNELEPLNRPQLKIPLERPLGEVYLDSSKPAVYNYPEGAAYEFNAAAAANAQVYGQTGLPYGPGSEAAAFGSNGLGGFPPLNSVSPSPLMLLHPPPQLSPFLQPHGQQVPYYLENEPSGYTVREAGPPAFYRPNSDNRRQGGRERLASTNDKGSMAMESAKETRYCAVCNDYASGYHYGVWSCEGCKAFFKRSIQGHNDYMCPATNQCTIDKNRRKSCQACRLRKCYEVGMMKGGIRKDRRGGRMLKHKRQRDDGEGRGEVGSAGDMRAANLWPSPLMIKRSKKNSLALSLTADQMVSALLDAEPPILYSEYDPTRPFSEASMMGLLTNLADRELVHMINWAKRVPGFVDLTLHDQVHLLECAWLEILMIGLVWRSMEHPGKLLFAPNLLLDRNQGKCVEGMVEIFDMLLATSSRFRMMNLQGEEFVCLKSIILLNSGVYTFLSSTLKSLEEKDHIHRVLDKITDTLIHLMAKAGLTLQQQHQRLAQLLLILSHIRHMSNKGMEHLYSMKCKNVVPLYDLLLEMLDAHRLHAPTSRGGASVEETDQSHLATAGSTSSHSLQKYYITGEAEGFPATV
With `CCCC(C)n1[nH]c(=O)c2c(C)cc(C)nc21` (centres undefined), the inhibition was -5.08%.

On to `COc1ccc(-n2c(SCC(=O)Nc3sc4c(c3C#N)CCCC4)nnc2-c2ccc(O)cc2)cc1`, for which the inhibition was 78.5% [fluorescence artefact?] (active).

Take `Cc1cnc(C(=O)OCC(=O)Nc2ccc(Cl)cc2Cl)cn1`: the inhibition is -9.26%.

Take `CCCCCN1CC(O)=C(c2nc(-c3ccc(Cl)cc3)cs2)C1=N`: the inhibition is 65.8% [fluorescence artefact?] (active).

As to `CNc1nc(SC)nc(N(C#N)CC(=O)OC)n1`, the inhibition is -12.1%.

Take `CCOC(=O)N1CCN(C(=O)CSc2ccc(Cl)cc2)CC1`: the inhibition is -2.04%.

For `C=C(C)Cn1c(SCC(=O)NCc2ccco2)nc2sc3c(c2c1=O)CCC3`, the inhibition is 7.04%.

For `O=C(NCc1ccccc1)[C@@H]1CSC2c3ccccc3C(=O)N21` (some centres undefined), the inhibition is 6.25%.

Turning to `COc1cc(OC)c(C(=O)Nc2ccc(N(C)C)cc2)cc1OC`, the inhibition was 63.9% [fluorescence artefact?] (active).

With `C=CCc1ccc(OCCOc2cccc(/C=N/n3cnnc3)c2)c(OC)c1`, the inhibition was -8.6%.

`CCC(c1nnnn1C(C)(C)C)N(Cc1cc2cccc(C)c2n2nnnc12)C1CCCC1` (centres undefined): the inhibition was -3.95%.

`Cn1c(=NC(=O)CSCC(=O)N2CCCCC2)sc2ccccc21`: the inhibition was -2.22%.

For `Cc1nc(C)c(C(=O)Nc2ccc(C)c(F)c2)o1`, the inhibition was 13.3%.

On to `CCn1c(=O)c(=O)n(CC)c2cc(S(=O)(=O)N3CCc4ccccc43)ccc21`, for which the inhibition is -5.41%.

As to `O=C(CSc1nnc(-c2cccnc2)n1CCc1ccccc1)NCc1ccccc1`, the inhibition was -17.8%.

`Cc1ccc(-c2noc(CSc3nnnn3-c3ccccc3)n2)cc1`: the inhibition was -3.97%.

Turning to `Cc1ccc(S(=O)(=O)Oc2ccc(/C=N/NC(=O)c3c(Cl)cnn3C)cc2)cc1`, the inhibition was -7.62%.

On to `COc1ccc(OC)c2c1sc(=NC(=O)CN1C(=O)CCC1=O)n2C`, for which the inhibition is 28.2%.

As for `COc1ccc(Cc2nnc(NC(=O)Cc3cccs3)s2)cc1`, the inhibition is 97.3% [fluorescence artefact?] (active).

Turning to `COc1ccc(OC)c(-n2nnnc2SCC(=O)Nc2cc(C)ccc2OC)c1`, the inhibition was 4.13%.

For the compound `Cc1cc(C)nc(N2CCN(c3ncnc4c3oc3ccccc34)CC2)n1`, the inhibition is 16.1%.

For `O=C(CCC(=O)c1cccs1)NCc1ccccc1`, the inhibition was 3.23%.

For `CNC(=O)c1c(NC(NC(=O)c2ccco2)C(=O)c2ccc(Cl)cc2)sc2c1CCCC2` (centres undefined), the inhibition was -3.84%.

Consider `CCOc1cc(NC(=O)c2ccco2)c(OCC)cc1NC(=O)COc1ccccc1`, for which the inhibition is 77.7% [fluorescence artefact?] (active).

With `COc1ccc(C(=O)N2CC3(C)CC2CC(C)(C)C3)cc1OC` (centres undefined), the inhibition is -3.82%.

`COC(=O)C1=C(C(=O)OC)C2(OC1c1ccc(Br)cc1)C(=O)c1ccccc1C2=O` (centres undefined): the inhibition is -2.52%.

For the compound `CCOC(=O)C1=C(C)NC(SC)=NC1c1ccccc1` (centres undefined), the inhibition was -2.42%.

Consider `CC(=O)C1=C(C)NC(=O)NC1c1cc(Br)ccc1OCC#N` (centres undefined), for which the inhibition was -10.9%.

On to `O=C(COC(=O)c1ccc(S(=O)(=O)N2CCc3ccccc3C2)cc1)NC(=O)NCc1ccco1`, for which the inhibition was 10.1%.

With `O=C(NCc1ccco1)c1cnn2c(C(F)(F)F)cc(-c3ccco3)nc12`, the inhibition was 6.58%.

Take `Oc1c(CN2CCN(c3ccc(F)cc3)CC2)cc(Cl)c2cccnc12`: the inhibition was -0.01%.

Regarding `Cc1cccc(NC(=O)CSc2nnc(-c3ccco3)o2)c1`, the inhibition is -9.42%.

With `O=C(NCC(=O)N(Cc1cccs1)C(C(=O)NC1CCCCC1)c1ccco1)c1cccs1` (centres undefined), the inhibition was -0.84%.

For `O=C(Cc1c[nH]c2ccccc12)OCCOC(=O)Cc1c[nH]c2ccccc12`, the inhibition is -4.73%.

For `Cc1cc(NC(=O)CCC(=O)N(CC(=O)NCC2CCCO2)c2ccccc2C)no1` (centres undefined), the inhibition is 26%.

In the case of `O=C(CN1CCN(S(=O)(=O)/C=C/c2ccccc2)CC1)NC(=O)NCc1ccco1`, the inhibition is 55% [fluorescence artefact?] (active).

As to `COc1ccc(S(=O)(=O)N/N=C\c2ccc(OC)c(COc3ccc(C)cc3[N+](=O)[O-])c2)cc1`, the inhibition is 17.7%.

On to `CC(C)(C)c1ccc(OC2=CS(=O)(=O)c3ccccc32)cc1`, for which the inhibition was -1.62%.

Turning to `COc1cc2c(cc1NC(=O)CN1CCN(S(=O)(=O)c3ccc(F)cc3)CC1)oc1ccccc12`, the inhibition is 14.2%.

For the compound `COc1cc(OC)c(C(=O)NC2CCCCCC2)cc1OC`, the inhibition was -10.8%.

For the compound `Cc1cc(C(=O)OC(C)C(=O)Nc2cccc(S(=O)(=O)N3CCOCC3)c2)c(C)o1` (centres undefined), the inhibition was 0.74%.

With `O=C(CCN1CCc2ccccc2C(O)(c2ccccc2)C1)c1ccc2c(c1)OCCO2` (centres undefined), the inhibition was 6.71%.

On to `Cn1c(=NC(=O)CSCC(=O)N2CCOCC2)sc2ccccc21`, for which the inhibition is -10.2%.

With `CCc1nc(N2CCN(c3nc(C)cc(C)n3)CC2)c2oc3ccccc3c2n1`, the inhibition is 49.1%.

`CSc1nc2nc3c(c(=O)n2[nH]1)CCC3`: the inhibition is -5.51%.

Turning to `Cc1ccccc1-c1nnc(SCC(=O)NCc2ccc3c(c2)OCO3)n1C`, the inhibition is -3.86%.

As for `CSc1ccc(S(=O)(=O)NC2CCCCC2)cc1`, the inhibition is 6.27%.

As to `CS(=O)(=O)n1nc(-c2ccccc2)nc1NCc1ccco1`, the inhibition is -3%.

On to `CCCCCN1CC(O)=C(c2ccccc2)C1=N`, for which the inhibition was 2.06%.

`Cc1nc(C)c(C(=O)Nc2cccc(C)c2C)o1`: the inhibition is 23.7%.

As to `O=C(Cn1cc(C(=O)c2cccs2)c2ccccc21)NCc1cccs1`, the inhibition is 4.67%.

For the compound `CCc1nnc(NC(=O)CSc2nc3ccccc3c(=O)n2CCCOC)s1`, the inhibition is 14.8%.

Turning to `COCCCn1c(SCC(=O)Nc2ccccc2)nnc1-c1ccncc1`, the inhibition is -1.59%.

`Cc1cc(C)c(NC(=O)CN2CCOCCOCCOCCOCC2)c(C)c1`: the inhibition was 3.92%.

For the compound `CN1CCc2c(sc3c2c(NCc2ccco2)nc2nnnn23)C1`, the inhibition is 84.9% [fluorescence artefact?] (active).

In the case of `c1ccc(-c2cc(-c3nnc4sc(-c5ccccn5)nn34)[nH]n2)cc1`, the inhibition was 54.2% [fluorescence artefact?] (active).

Turning to `CCOC(=O)N1CCN(C(=O)c2nn(-c3ccc(C)cc3)c(=O)c3c2c2ccccc2n3C)CC1`, the inhibition was 58.7% [fluorescence artefact?] (active).

Turning to `COc1ccc(-c2ccc(-c3noc(-c4ccncc4)n3)c(OC)n2)cc1`, the inhibition was 59.7% (active).

`Cc1cccc(N2CCN(C(c3ccc(N(C)C)cc3)c3nnnn3C(C)(C)C)CC2)c1C` (centres undefined): the inhibition is 1.11%.

For `CCCc1nc(NCc2ccc3c(c2)OCO3)c2nnn(Cc3ccccc3Cl)c2n1`, the inhibition was 0.25%.

In the case of `COCCn1c(SCc2nnc(-c3ccc(OC)c(OC)c3)o2)nc2sc3c(c2c1=O)CCC3`, the inhibition was -16.5%.

In the case of `O=c1c2ccccc2nc(CSc2nnnn2-c2ccccc2)n1-c1ccccc1`, the inhibition is 70% [fluorescence artefact?] (active).

Take `Cc1cccc(NC(=O)Cn2cc(C(=O)c3ccco3)c3ccccc32)c1`: the inhibition was 52.3% (active).

With `O=C(CCN1c2ccccc2Sc2ccccc21)Nc1ccccc1`, the inhibition is -1.92%.

As for `Cc1cc(C)c2c(n1)nn1c(N3CCN(c4cccc(Cl)c4)CC3)cc(C)nc21`, the inhibition was 73.8% (active).

As for `COc1ccc(-n2nnnc2SCC(=O)Nc2ccccc2)cc1`, the inhibition is -12.4%.

On to `O=C(OCC#CCSc1nnc(-c2ccncc2)o1)c1sc2ccccc2c1Cl`, for which the inhibition was -0.24%.

As for `Cc1ccc(CN(C(=O)c2sc3ccccc3c2Cl)C2CCS(=O)(=O)C2)cc1` (centres undefined), the inhibition was 6.88%.

Consider `Cc1nc(NC(=O)C2CCCCC2)sc1C`, for which the inhibition is 0.45%.

Regarding `CCOC(=O)N1CCN(C(=O)c2cc3c(ccc4ccccc43)oc2=O)CC1`, the inhibition was -9.07%.

Turning to `CCN(CC)CC(=O)c1c[nH]c2ccc(OC)cc12`, the inhibition was -8.61%.

As for `CCCCNC(=O)C1(c2ccc(OC)cc2)CCOCC1`, the inhibition was 25.4%.

Consider `Cc1ccc(OC(=O)c2ccccc2C(=O)OCC(F)(F)C(F)F)cc1`, for which the inhibition was -6.39%.

For the compound `Cc1ccc(NC(=S)NC(NC(=O)Cc2cccc3ccccc23)C(Cl)(Cl)Cl)cc1` (centres undefined), the inhibition was 57% [fluorescence artefact?] (active).

With `O=C(c1cccnc1NCc1ccccc1)N1CCOCC1`, the inhibition is -6.49%.

Consider `CCCCOc1ccccc1/C=c1/sc2nc(-c3oc4ccccc4c3C)nn2c1=O`, for which the inhibition was 50% (active).

On to `Cc1cc2c(c(=O)n1Cc1ccco1)C(c1ccccc1)C(C#N)=C(N)O2` (centres undefined), for which the inhibition was -11.1%.

Regarding `CC1Cc2ccccc2N1C(=O)CSc1nnc(-c2ccc(S(=O)(=O)N3CCCCC3)cc2)o1` (centres undefined), the inhibition was 72.8% [fluorescence artefact?] (active).

Take `CC(C)(C)C(=O)Cn1c(NCCO)nc2ccccc21`: the inhibition was -7.55%.

Take `CC(=O)NC1=NN(C(C)=O)C(C)(c2ccc(Cl)s2)S1` (centres undefined): the inhibition was 2.57%.

`COC(=O)c1[nH]c2ccccc2c1NC(=O)CN1CCCc2ccccc21`: the inhibition was 66.9% [fluorescence artefact?] (active).

Take `O=C(CSc1nnnn1-c1ccccc1)NCc1ccco1`: the inhibition was 33.1%.

In the case of `Cc1cc(C)c2cc(CN(Cc3nnnn3Cc3ccc(F)cc3)C3CCCC3)c(=O)[nH]c2c1`, the inhibition is 7.55%.

As to `COC(=O)c1c(NC(=O)CSc2nncs2)sc2c1CCCCC2`, the inhibition is -1.55%.

As to `COC(=O)c1[nH]c2cccc(C)c2c1NC(=O)CN1CCCc2ccccc21`, the inhibition is 33.1%.

Regarding `CC(C)n1c(-c2cccs2)nc2ccccc21`, the inhibition was -8.49%.

On to `CN(c1ccc(C(=O)NCc2ccccn2)cc1)S(C)(=O)=O`, for which the inhibition was -0.26%.

In the case of `O=C(Cn1nnc(-c2ccc3c(c2)OCO3)n1)NCc1ccco1`, the inhibition is 41.7%.

Consider `COc1ccc(-c2nnc(SCc3cccnc3)o2)cc1`, for which the inhibition is -6.1%.

The values are drawn from PubChem BioAssay AID629 (Emory University Molecular Libraries Screening Center, 2007).
